Reference: PubChem BioAssay (EPA / NIEHS)
Results filed as inconclusive are left out. The source made the active and inactive calls. The calls were made as follows, unless noted: active = hit-call score of the fitted dose curve at least 0.9, where 1 is the maximum; inactive = score below 0.9.

Columns and labels:
[1] = CCTE_Harrill_HTTr_Viability_MCF7: CCTE's 6-hour Cell Viability Assessment for the High-Throughput Transcriptomics (HTTr) Platform, in MCF-7 cells cultured in DMEM + 10% fetal bovine serum, Harrill Lab (AID 2284010)
How it was run: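 Read-out is propidium iodide gain of signal by high-content imaging, reflecting membrane integrity loss. Measurements are taken 6 h after dosing, eight concentrations per chemical, with DMSO serving as baseline for bidirectional curve fitting.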

[2] = CCTE_Harrill_HTTr_Apoptosis_MCF7: CCTE's 6-hour Apoptosis Assessment for the High-Throughput Transcriptomics (HTTr) Platform, in MCF-7 cells cultured in DMEM + 10% fetal bovine serum, Harrill Lab (AID 2284011)
How it was run: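 Apoptosis in MCF-7 cells grown in DMEM with 10% fetal bovine serum was scored after a six hour exposure by high content imaging of caspase-3/7 activation (CellEvent Caspase 3/7 Green), with DMSO serving as negative control and baseline.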

[3] = CCTE_Harrill_HTTr_CellCount_MCF7: CCTE's Cell Proliferation Assessment for the High-Throughput Transcriptomics (HTTr) Platform, Harrill Lab (AID 2284012; active = hit-call score of the fitted dose curve at least 0.9, where 1 is the maximum;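 also: cells exposed to compound for six hours; intended direction is loss of nuclei count meaning fewer cells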)
How it was run: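 Cell count served as viability reporter: loss of Hoechst-stained nuclei, counted by high content imaging, marks decreased growth or survival. Exposure was 6 h in MCF-7 cells across eight concentrations, with DMSO as baseline.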

Measured: outcome

O=C1CCO1
inactive: all assays above
